# Assay results from PubChem BioAssay (NCI).
# This is part of a sample that, as a whole, favours compounds with a hit. Of some 83,000 tested, about 20% had one in any assay.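 How to read the values: 0–100, growth inhibition (40 = 60% inhibited); 0, no net growth; -100 to 0, cell death (-40 = 40% of starting cells died; -100 = all dead).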 Calls of active or inactive are those of the source. The calls were made as follows: active = growth percent below 10; inactive = the rest.
# Tested on: SNB-75 CNS
# Test: NCI-60 one-dose screen, 48 h (100 = growth as untreated, 0 = no growth, -100 = all killed)
# Details: 10 µM unless noted
row,Structure (SMILES),growth
1,Cc1cc(CC(=O)O)n(C)c1C(=O)c1ccc(Cl)cc1,121% (inactive)
2,CCN(CC)CCCCNc1c2ccccc2[n+](C)c2c1[nH]c1ccccc12,-49.8% (active)
3,CCN1C2=C(SC(=S)C1=C1SC(C(=O)OC)=C(C(=O)OC)S1)SC(=Nc1ccc(OC)cc1)C2=O,-16.1% (active)
4,CN(CC(=O)Nc1nc2ccccc2[nH]1)S(=O)(=O)c1ccc(Cl)cc1,101% (inactive)
5,CCOC(=O)C(Cc1ccccc1)(C(=O)OCC)C(Br)C(=O)c1ccccc1 (stereo not given),73.5% (inactive)
6,Cc1ccccc1NC(=O)c1cc2ccccc2cc1O,76.8% (inactive)

# Tested on: SNB-19 CNS
# Test: as above
# Details: 10 µM unless noted
row,Structure (SMILES),growth
1,Cn1[nH]cc(/C=N/C(N)=O)c1=O,106% (inactive)
2,Nc1ccc2c(c1)/C(=N/O)c1cc([N+](=O)[O-])ccc1-2,81.4% (inactive)
3,CC(=O)n1c2ccccc2c2ccccc21,113% (inactive)
4,Fc1ccc(-c2nnc(/C=C/c3cn(-c4ccccc4)nc3-c3ccccc3)o2)cc1,108% (inactive)
5,COc1cc(/C=C/C(=O)c2ccc(F)cc2)ccc1OCCCCCOc1cc2c(cc1OC)C(=O)N1CCCC1C=N2 (stereo not given),2.88% (active)
6,O=C(Nc1nc(-c2ccccc2)cs1)c1cc(O)c(O)c(O)c1,41.5% (inactive)
7,O=C1/C(=C/c2ccc3cccc(Cl)c3n2)SC(=S)N1CCc1ccc(O)cc1,97.5% (inactive)
8,Nc1ncc(-c2cnn(C3CCNCC3)c2)cc1-c1nc2cc(Cl)ccc2o1,-91.1% (active)
9,O=C(NCCc1ccccc1)C1CCC(=O)N1Cc1ccc(Br)cc1 (stereo not given),96.7% (inactive)
10,Cn1c(=O)c2c(nc(Br)n2CCC(=O)Nc2ccc(F)cc2)n(C)c1=O,103% (inactive)
11,Cc1cc(C(C)(C)C)cc(C)c1CC1=NCCN1,106% (inactive)
12,CCOc1cc(C(C)(C)C)ccc1C1=N[C@H](c2ccc(Cl)cc2)[C@H](c2ccc(Cl)cc2)N1C(=O)N1CCN(CC#Cc2cccc3c2CN([C@@H]2CCC(=O)NC2=O)C3=O)CC1,45% (inactive)
13,NC(=O)c1ncn([C@@H]2O[C@H](CO)[C@@H](O)[C@H]2O)n1,96.2% (inactive)
14,CCCCC1Nc2nc(SC)n(C)c(=O)c2CN(Cc2ccccc2)C1=O (stereo not given),93.7% (inactive)
15,Cc1c(C)c(N2C(=O)C=CC2=O)c(C)c(C)c1N1C(=O)C=CC1=O,97.3% (inactive)
16,c1ccc2cc(C[n+]3ccn(CCCCCCCn4cc[n+](Cc5ccc6ccccc6c5)c4)c3)ccc2c1,21.6% (inactive)
17,Cc1c(NCc2nnc3n(Cc4ccccc4)c(=O)c4c5c(sc4n23)CCCC5)c(=O)n(-c2ccccc2)n1C,79.9% (inactive)
18,N#CCNc1ccccc1N,117% (inactive)
19,Cc1cc(NC(=O)Nc2cc(Cl)ccc2C)no1,110% (inactive)

row,Structure (SMILES),growth
1,COc1cc(C(=O)/C=C/c2cccnc2Nc2ccccc2)cc(OC)c1OC,-72.5% (active)
2,O=[N+]([O-])c1cnc(Sc2ccncn2)c([N+](=O)[O-])c1,102% (inactive)
3,O=C(Nc1cccc2ccccc12)c1cc2c(cc1Br)OCO2,86.7% (inactive)
4,CCCCCCCCCCC[C@@H](C[C@H]1OC(=O)[C@H]1CCCCCC)OC(=O)[C@@H](CC(C)C)NC=O,55.6% (inactive)
5,CCOC(=O)c1c2c(c(C)n1Cc1ccccc1)-c1nc(N)ncc1CC2,101% (inactive)
6,Clc1ccc(CCC(Cn2ccnc2)Sc2c(Cl)cccc2Cl)cc1 (stereo not given),80.2% (inactive)
7,CN1COc2ccc3ccccc3c2C1,104% (inactive)
8,O=C(Nc1cccc([N+](=O)[O-])c1)c1cccc(C(=O)Nc2cccc([N+](=O)[O-])c2)c1,60.3% (inactive)
9,ClC1C2CC(c3ccccc32)C1Cl (stereo not given),104% (inactive)
10,O=C1c2ccccc2-c2c1nc1ccccc1[n+]2[O-],103% (inactive)
11,NC(=Nc1ccccc1)SCCCCSC(N)=Nc1ccccc1,99.3% (inactive)
12,CC12CCC3C(CCC4CC(=O)/C(=C\O)CC43C)C1CCC(=O)O2 (stereo not given),119% (inactive)
13,Cc1cc(CC(=O)O)n(C)c1C(=O)c1ccc(Cl)cc1,108% (inactive)
14,CCN(CC)CCCCNc1c2ccccc2[n+](C)c2c1[nH]c1ccccc12,-22.7% (active)
15,CCN1C2=C(SC(=S)C1=C1SC(C(=O)OC)=C(C(=O)OC)S1)SC(=Nc1ccc(OC)cc1)C2=O,4.72% (active)
16,CN(CC(=O)Nc1nc2ccccc2[nH]1)S(=O)(=O)c1ccc(Cl)cc1,92.4% (inactive)
17,CCOC(=O)C(Cc1ccccc1)(C(=O)OCC)C(Br)C(=O)c1ccccc1 (stereo not given),97.5% (inactive)
18,Cc1ccccc1NC(=O)c1cc2ccccc2cc1O,61.9% (inactive)

# Tested on: U251 CNS
# Test: as above
# Details: 10 µM unless noted
row,Structure (SMILES),growth
1,Cn1[nH]cc(/C=N/C(N)=O)c1=O,103% (inactive)
2,Nc1ccc2c(c1)/C(=N/O)c1cc([N+](=O)[O-])ccc1-2,66.7% (inactive)
3,CC(=O)n1c2ccccc2c2ccccc21,104% (inactive)
4,Fc1ccc(-c2nnc(/C=C/c3cn(-c4ccccc4)nc3-c3ccccc3)o2)cc1,82.1% (inactive)
5,COc1cc(/C=C/C(=O)c2ccc(F)cc2)ccc1OCCCCCOc1cc2c(cc1OC)C(=O)N1CCCC1C=N2 (stereo not given),-77.5% (active)
6,O=C(Nc1nc(-c2ccccc2)cs1)c1cc(O)c(O)c(O)c1,32.1% (inactive)
7,O=C1/C(=C/c2ccc3cccc(Cl)c3n2)SC(=S)N1CCc1ccc(O)cc1,94% (inactive)
8,Nc1ncc(-c2cnn(C3CCNCC3)c2)cc1-c1nc2cc(Cl)ccc2o1,-100% (active)
9,O=C(NCCc1ccccc1)C1CCC(=O)N1Cc1ccc(Br)cc1 (stereo not given),96.7% (inactive)
10,Cn1c(=O)c2c(nc(Br)n2CCC(=O)Nc2ccc(F)cc2)n(C)c1=O,96.7% (inactive)
11,Cc1cc(C(C)(C)C)cc(C)c1CC1=NCCN1,106% (inactive)
12,CCOc1cc(C(C)(C)C)ccc1C1=N[C@H](c2ccc(Cl)cc2)[C@H](c2ccc(Cl)cc2)N1C(=O)N1CCN(CC#Cc2cccc3c2CN([C@@H]2CCC(=O)NC2=O)C3=O)CC1,65.8% (inactive)
13,NC(=O)c1ncn([C@@H]2O[C@H](CO)[C@@H](O)[C@H]2O)n1,94.7% (inactive)
14,CCCCC1Nc2nc(SC)n(C)c(=O)c2CN(Cc2ccccc2)C1=O (stereo not given),92.2% (inactive)
15,Cc1c(C)c(N2C(=O)C=CC2=O)c(C)c(C)c1N1C(=O)C=CC1=O,112% (inactive)
16,c1ccc2cc(C[n+]3ccn(CCCCCCCn4cc[n+](Cc5ccc6ccccc6c5)c4)c3)ccc2c1,21% (inactive)
17,Cc1c(NCc2nnc3n(Cc4ccccc4)c(=O)c4c5c(sc4n23)CCCC5)c(=O)n(-c2ccccc2)n1C,97.6% (inactive)
18,N#CCNc1ccccc1N,97.2% (inactive)
19,Cc1cc(NC(=O)Nc2cc(Cl)ccc2C)no1,108% (inactive)

row,Structure (SMILES),growth
1,COc1cc(C(=O)/C=C/c2cccnc2Nc2ccccc2)cc(OC)c1OC,-94.8% (active)
2,O=[N+]([O-])c1cnc(Sc2ccncn2)c([N+](=O)[O-])c1,100% (inactive)
3,O=C(Nc1cccc2ccccc12)c1cc2c(cc1Br)OCO2,103% (inactive)
4,CCCCCCCCCCC[C@@H](C[C@H]1OC(=O)[C@H]1CCCCCC)OC(=O)[C@@H](CC(C)C)NC=O,63% (inactive)
5,CCOC(=O)c1c2c(c(C)n1Cc1ccccc1)-c1nc(N)ncc1CC2,106% (inactive)
6,Clc1ccc(CCC(Cn2ccnc2)Sc2c(Cl)cccc2Cl)cc1 (stereo not given),57.2% (inactive)
7,CN1COc2ccc3ccccc3c2C1,92% (inactive)
8,O=C(Nc1cccc([N+](=O)[O-])c1)c1cccc(C(=O)Nc2cccc([N+](=O)[O-])c2)c1,31.8% (inactive)
9,ClC1C2CC(c3ccccc32)C1Cl (stereo not given),106% (inactive)
10,O=C1c2ccccc2-c2c1nc1ccccc1[n+]2[O-],103% (inactive)
11,NC(=Nc1ccccc1)SCCCCSC(N)=Nc1ccccc1,72.4% (inactive)
12,CC12CCC3C(CCC4CC(=O)/C(=C\O)CC43C)C1CCC(=O)O2 (stereo not given),100% (inactive)
13,Cc1cc(CC(=O)O)n(C)c1C(=O)c1ccc(Cl)cc1,99.5% (inactive)
14,CCN(CC)CCCCNc1c2ccccc2[n+](C)c2c1[nH]c1ccccc12,0.218% (active)
15,CCN1C2=C(SC(=S)C1=C1SC(C(=O)OC)=C(C(=O)OC)S1)SC(=Nc1ccc(OC)cc1)C2=O,-32.5% (active)
16,CN(CC(=O)Nc1nc2ccccc2[nH]1)S(=O)(=O)c1ccc(Cl)cc1,78.9% (inactive)
17,CCOC(=O)C(Cc1ccccc1)(C(=O)OCC)C(Br)C(=O)c1ccccc1 (stereo not given),88.1% (inactive)
18,Cc1ccccc1NC(=O)c1cc2ccccc2cc1O,25.9% (inactive)
